A selection: hits, their analogues and other compounds. The true share with any hit is near 1.3%.
MIN6 prolif – MIN6 beta-cell proliferation induction. MIN6 cells proliferation, ATPlite luminescence, 48 h; cells starved in 0.2% serum; 100% = growth in 10% serum. proliferation, % at 10 µM. 330,000 compounds, 0.29% hits. AID 2380;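 active = compounds whose signal lies at least 3.5 SD above the mean of all wells on their plate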;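 also: 0% = DMSO-treated cells in low-serum medium and 100% = 10% serum control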
PREPL inh – inhibitors of human prolyl oligopeptidase-like enzyme PREPL; Q4J6C6; recombinant PREPL, fluorescence polarization activity-based probe; inhibition, % at 5.96 µM; 320,000 compounds, 0.68% hits; in the data active = inhibition above about 43%;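 also: 0% = enzyme with DMSO and 100% = wells lacking enzyme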
RAD52 inh – blocks human RAD52 DNA annealing; P43351; recombinant RAD52 DNA annealing, FRET fluorescence; inhibition, % at 18.7 µM; 360,000 compounds, 0.46% hits; AID 651710;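 active = every replicate showing at least 50% inhibition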
RAD54 inh – blocks human RAD54 Holliday junction branch migration. Q92698. FAM/BHQ fluorescence. inhibition, % at 10.4 µM. 360,000 compounds, 0.14% hits. AID 602329;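 active = mean normalized replicate activity at least 40 and at least half of replicates scoring 40 or more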;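 also: 0% = median of neutral control wells and 100% = median of positive control wells; inhibitors cause a drop in the FAM fluorescence signal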
Target sequence (Q92698 whole entry, looked up): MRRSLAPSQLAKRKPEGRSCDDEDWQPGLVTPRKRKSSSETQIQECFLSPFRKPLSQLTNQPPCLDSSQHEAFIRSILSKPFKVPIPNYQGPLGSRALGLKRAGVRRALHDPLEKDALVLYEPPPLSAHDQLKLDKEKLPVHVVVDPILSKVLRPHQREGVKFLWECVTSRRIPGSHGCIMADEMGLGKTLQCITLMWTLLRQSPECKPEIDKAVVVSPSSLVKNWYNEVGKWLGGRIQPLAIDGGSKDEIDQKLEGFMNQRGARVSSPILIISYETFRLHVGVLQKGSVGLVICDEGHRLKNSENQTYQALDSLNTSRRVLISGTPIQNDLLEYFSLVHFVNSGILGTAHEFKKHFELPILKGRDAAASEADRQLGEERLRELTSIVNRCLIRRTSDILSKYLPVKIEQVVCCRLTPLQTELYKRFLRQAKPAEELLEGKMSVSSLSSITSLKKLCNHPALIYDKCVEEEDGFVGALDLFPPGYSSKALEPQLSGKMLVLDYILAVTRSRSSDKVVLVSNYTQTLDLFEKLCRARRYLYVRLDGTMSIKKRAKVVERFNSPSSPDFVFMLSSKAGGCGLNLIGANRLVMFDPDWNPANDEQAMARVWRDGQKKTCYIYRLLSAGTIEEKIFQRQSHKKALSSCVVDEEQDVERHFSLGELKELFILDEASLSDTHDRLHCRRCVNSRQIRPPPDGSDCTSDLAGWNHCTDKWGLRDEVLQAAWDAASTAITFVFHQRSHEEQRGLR
UBC13 inh – blocks human UBC13 polyubiquitin chain formation; P61088; TR-FRET; inhibition, % at 20 µM; 330,000 compounds, 0.47% hits; in the data active = inhibition above about 45%, passing the limit was not always enough
DNA FID counter – displaces DNA intercalator in HCV helicase counter-screen | DNA fluorescent intercalator displacement, fluorescence | AID 1845 | inhibition, % at 7.9 µM | 290,000 compounds, 0.17% hits; in the data active = inhibition above about 37%;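 also: 0% = vehicle and 100% = reference compound; higher means more ethidium bromide displaced from hairpin DNA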
DNA binder FP – binds DNA, flagging false RAD52 inhibitor hits; shares compounds with RAD52 inh; Salmon sperm DNA/acridine orange FP displacement, DNA binding; AC50, µM; 1,000 compounds, 8% hits; AID 652128;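 active = fitted half-maximal concentration for signal loss at or below twice the highest dose tested, in every separate run, actives reach about 64 µM in these data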
The depositor's hits bear a star; i = inactive; ? = inconclusive; . = no result shown.

SMILES	MIN6 prolif	PREPL inh	RAD52 inh	RAD54 inh	UBC13 inh	DNA FID counter	DNA binder FP
CCOc1ccc(NC(=O)CN(C)C(=O)c2cn(-c3ccc(F)cc3)nc2-c2cccc(OC)c2)cc1OCC	-4.2	-2.6	-7.6	13.6	-8.4	.	.
CO[C@@H]1CN(C)C(=O)c2cc(NC(=O)Nc3cc(F)ccc3F)ccc2OC[C@H](C)NC[C@H]1C	.	.	-5.0	-1.3	.	.	.
COC(=O)CCC(=O)OC1(C)C(=O)C2=CN(c3ccc(OC)cc3)C(c3ccc(OC)cc3)=CC2=C(Br)C1=O (stereo not given)	-1.7	37.1	.	2.4	-94.2	.	.
CC(C)(C)Nc1c2ccccc2nc2ccccc12	-2.9	14.2	19.4	32.8	-1.9	0.5	.
Cc1ccc(C)n1-c1nnc(N2CCC(C(=O)NCCCN3CC(C)CC(C)C3)CC2)s1 (stereo not given)	-2.6	14.1	44.2	9.8	1.5	12.2	.
CCOc1ccc(CCN2C(=S)N([C@@H](Cc3ccc(O)cc3)CN3CCC[C@@H]3CN3C(=S)NC[C@@H]3CC(C)C)C[C@@H]2Cc2ccc(O)cc2)cc1	.	.	66.6*	-8.4	.	.	i
C[C@H]1CN([C@@H](C)CO)C(=O)c2cc(C#CC3(O)CCCC3)cnc2O[C@H]1CN(C)C(=O)C1CCCCC1	.	.	0.7	-1.8	.	.	.
CCN1CCN(Cc2ccc(NC(=O)c3cccc(-c4ccc5nc(NC(=O)C6CC6)sc5n4)c3)cc2C(F)(F)F)CC1	.	.	66.6*	.	.	.	i
Nc1ccc(NC(=O)CCN2CCOCC2)cc1	-0.1	.	59.6*	3.4	-12.1	-2.1	i
CN1CCN(CCCNC(=O)c2ccc(/C=C3\Sc4ccccc4N(Cc4ccccc4F)C3=O)cc2)CC1	.	.	89.9*	.	.	33.9	i
NCCCC[C@H]1CNC(=S)N1CCc1cc(C(F)(F)F)cc(C(F)(F)F)c1	-2.2	1.6	66.7*	1.8	21.6	22.1	i
CCN(CCN(C)C)C(=O)c1ccc2c(c1NCCO)C(=O)c1ccccc1C2=O	-3.1	20.5	57.7*	.	-312.1	33.3	58.2µM*
Cc1ccc2cc(C#N)c(NCCNC(=S)NCCCN(C)C)nc2c1C	-6.3	-19.4	100.4*	.	28.4	23.5	i
c1cncc(Nc2c3ccccc3nc3ccccc23)c1	-1.9	10.9	59.1*	78.1*	-22.9	37.3*	i
CCC(/C=C1\Sc2ccc(OC)cc2N1CCO)=C\c1sc2ccc(OC)cc2[n+]1CCO	-2.8	-137.3	82.7*	11.1	40.4	-44.3	i
Cc1ccc(C)n1-c1nnc(N2CCC(C(=O)NCCCN3CCN(C)CC3)CC2)s1	-3.2	-0.9	70.3*	-5.1	8.4	-1.0	i
CC(C)NC(=O)N1CC(c2ccccc2)C(c2ccc(Cl)cc2)=N1 (stereo not given)	-3.5	12.6	97.5*	2.6	1.8	-37.6	i
CS(=O)(=O)N1CC2(C1)[C@@H](c1ccccc1)[C@H](CO)N2C(=O)C1CCC1	.	.	-23.4	.	.	.	.
CCN(Cc1ccccc1)c1ccc(/C=N/N=C(N)N)cc1	-5.7	39.1	91.9*	6.9	42.7	13.7	i
CN1[C@@H]2Cn3c(ccc(C4=CCCCC4)c3=O)[C@H]1[C@@H](C(=O)NCc1cc(F)cc(F)c1)[C@@H]2CO	.	.	-32.9	1.3	.	.	.
CN(C)CC/C=C1/c2ccc(F)cc2Sc2ccc(Cl)cc21	-4.0	-12.7	61.7*	28.9	13.5	.	i
C[C@H](CO)N1C[C@H](C)[C@@H](CN(C)C(=O)Cc2ccccc2)OCCCC[C@H](C)Oc2ccc(NC(=O)Nc3ccc4c(c3)OCO4)cc2C1=O	.	.	1.8	-5.7	.	.	.
COc1ccc(-c2nc(CN3CCN(c4cc(C)nc(C)c4)CC3)c(C)o2)c2ccccc12	-6.1	4.5	82.2*	39.2	24.1	25.2	i
CCC(=O)N(C)C[C@@H]1Oc2cc(-c3ccccc3F)ccc2S(=O)(=O)N([C@@H](C)CO)C[C@@H]1C	.	.	-1.0	-1.4	.	.	.
O=C(c1ccncc1)N1CC2(C1)[C@H](c1ccccc1)[C@H](CO)N2Cc1ccccn1	.	.	-3.6	.	.	.	.
SMILES	MIN6 prolif	PREPL inh	RAD52 inh	RAD54 inh	UBC13 inh	DNA FID counter	DNA binder FP
CCCCCCCCCCCCCCC(O)C[N+](C)(CCO)CCO (stereo not given)	.	.	84.6*	.	.	.	?
CN(C)CCNc1nc(Oc2cccc(F)c2)c2sccc2n1	.	.	58.2*	-3.5	.	.	i
COc1ccc(CN(C)C[C@H]2Oc3ccc(NC(=O)Nc4ccc(C(F)(F)F)cc4)cc3CC(=O)N([C@H](C)CO)C[C@H]2C)cc1	.	.	10.0	-1.1	.	.	.
Cc1ccc(-c2nc(C(=O)NCCCN3CCOCC3)cc3c2[nH]c2ccccc23)cc1	-5.7	7.0	94.3*	29.7	33.0	10.1	i
COc1ccc(NC(=O)N[C@H]2C=C[C@@H](CC(=O)NCc3ccccn3)O[C@@H]2CO)cc1	.	.	-15.4	-1.7	.	.	.
COc1cc(-c2ccc(N3C(c4ccsc4)=Cc4ccc(F)cc4C3c3c[nH]c4ccc(C#N)cc34)cc2)cc(OC)c1OC (stereo not given)	.	.	71.0*	.	.	.	i
CN(Cc1ccccc1)N=Nc1nc[nH]c1C(N)=O	.	.	4.4	8.1	.	.	.
COCC(=O)Nc1ccc2c(c1)C(=O)N(C)C[C@@H](OC)[C@@H](C)CN(C(=O)c1cnccn1)[C@@H](C)CO2	.	.	-3.5	-3.9	.	.	.
CC(=O)Nc1cc(-c2cccc(C(=O)NCCN(C)C)c2)cn2c(-c3cccc(C(F)(F)F)c3)cnc12	.	.	85.9*	43.0	.	.	i
C[C@H]1CN([C@@H](C)CO)C(=O)c2ccccc2-c2ccccc2CO[C@H]1CN(C)C(=O)Cc1ccccc1	.	.	16.3	-4.3	.	.	.
C[C@H]1CCCCO[C@@H](CN(C)S(=O)(=O)c2ccc(Cl)cc2)[C@@H](C)CN([C@@H](C)CO)C(=O)c2cc(NC(=O)CCC(F)(F)F)ccc2O1	.	.	-35.2	4.8	.	.	.
O=C(Nc1ccc(F)cc1)N1C[C@@H]2[C@H](c3ccccc31)[C@H](CO)N2C(=O)Cc1cccnc1	.	.	-17.8	-5.7	.	.	.
CN(C)CC/C=C1\c2ccc(F)cc2Sc2cc(F)c(Cl)cc21	-4.3	-30.4	71.3*	37.9	30.4	.	i
C[C@H]1CN([C@@H](C)CO)C(=O)Cc2cc(NS(=O)(=O)c3ccccc3)ccc2O[C@H]1CN(C)Cc1ccc(C(=O)O)cc1	.	.	1.1	.	.	.	.
C[C@@H]1CN([C@@H](C)CO)S(=O)(=O)c2ccc(-c3cncnc3)cc2O[C@@H]1CN(C)C(=O)C1CCC1	.	.	-2.8	-8.8	.	.	.
C[C@H](CO)N1C[C@H](C)[C@H](CN(C)Cc2ccccc2)OCCCC[C@H](C)Oc2ccc(NC(=O)Nc3ccc(C(F)(F)F)cc3)cc2C1=O	.	.	11.5	4.0	.	.	.
COc1ccc2sc3cccc(NCCN(C)C)c3c(=O)c2c1	.	.	58.3*	.	.	.	38.5µM*
OCCCNc1c2ccccc2nc2ccccc12	2.9	4.8	94.8*	96.7*	-11.6	44.7*	52.8µM*
CCCNc1nc(Cl)nc(NCc2cccnc2)n1	-2.3	8.6	84.7*	.	11.7	-2.4	i

Source: PubChem
